# Reference: the supplement of paper PMC12067093, “Discovery and optimisation of a covalent ligand for TRIM25 and its application to targeted protein ubiquitination” (Chemical Science, 2025)
# The full data set covers some 21,000 targets. This sample favours those with the largest changes.
# Compound: Cc1cc(ccc1-c1ccccc1)C(=O)N1CCCN(CC1)C(=O)CCl [compound 10]
# Test: probe-labelled cysteine peptide fold change vs DMSO (competition) (log2 fold change); higher = less target engagement (more negative = stronger competition)
# Conditions: 10 µM; THP-1; incubation time: 4 h
# 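Further: competitive profiling in live THP-1 cells: cysteine peptides tagged with an iodoacetamide desthiobiotin (IA-DTB) probe, intensity after compound treatment relative to DMSO-treated cells.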
# Chain of UniProt Q9UBW7 (Q9UBW7 whole entry, looked up): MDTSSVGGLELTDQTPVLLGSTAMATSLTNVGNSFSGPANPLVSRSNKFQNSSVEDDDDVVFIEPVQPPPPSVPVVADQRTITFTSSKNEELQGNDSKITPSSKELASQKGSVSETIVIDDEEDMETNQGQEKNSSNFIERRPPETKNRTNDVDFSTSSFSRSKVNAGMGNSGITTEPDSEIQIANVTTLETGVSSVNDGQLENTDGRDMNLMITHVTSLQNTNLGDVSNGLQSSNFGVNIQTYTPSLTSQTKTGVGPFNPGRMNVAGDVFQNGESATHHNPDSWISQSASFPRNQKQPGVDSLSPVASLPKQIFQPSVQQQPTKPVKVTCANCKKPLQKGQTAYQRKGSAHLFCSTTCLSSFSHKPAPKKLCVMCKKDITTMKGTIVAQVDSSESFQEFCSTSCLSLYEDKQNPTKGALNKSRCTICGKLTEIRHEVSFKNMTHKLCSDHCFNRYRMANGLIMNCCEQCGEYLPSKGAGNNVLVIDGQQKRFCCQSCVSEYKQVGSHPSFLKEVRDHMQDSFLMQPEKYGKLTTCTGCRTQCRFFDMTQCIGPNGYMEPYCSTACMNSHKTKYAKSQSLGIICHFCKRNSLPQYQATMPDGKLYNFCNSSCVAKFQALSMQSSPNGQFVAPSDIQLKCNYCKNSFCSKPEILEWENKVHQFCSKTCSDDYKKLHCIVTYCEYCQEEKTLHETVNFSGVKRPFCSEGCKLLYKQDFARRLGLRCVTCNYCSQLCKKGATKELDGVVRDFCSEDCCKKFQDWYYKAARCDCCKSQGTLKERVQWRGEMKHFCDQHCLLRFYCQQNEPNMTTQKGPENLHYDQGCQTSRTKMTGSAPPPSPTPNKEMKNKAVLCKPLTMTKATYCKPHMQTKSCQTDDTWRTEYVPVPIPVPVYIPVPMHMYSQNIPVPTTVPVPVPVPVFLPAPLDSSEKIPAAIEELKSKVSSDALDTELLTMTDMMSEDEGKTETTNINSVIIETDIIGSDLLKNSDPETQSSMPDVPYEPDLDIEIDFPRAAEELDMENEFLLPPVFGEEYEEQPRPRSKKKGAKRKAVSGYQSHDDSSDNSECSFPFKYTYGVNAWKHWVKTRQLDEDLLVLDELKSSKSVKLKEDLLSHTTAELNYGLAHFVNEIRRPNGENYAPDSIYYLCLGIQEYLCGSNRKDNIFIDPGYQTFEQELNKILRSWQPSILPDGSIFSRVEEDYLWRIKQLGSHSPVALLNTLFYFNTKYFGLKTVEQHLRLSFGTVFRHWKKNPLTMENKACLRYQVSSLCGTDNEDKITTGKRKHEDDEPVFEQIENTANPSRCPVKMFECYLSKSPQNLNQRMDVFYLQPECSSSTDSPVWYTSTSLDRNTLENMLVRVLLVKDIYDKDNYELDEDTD
# Chain of UniProt Q9NRH1 (Q9NRH1 whole entry): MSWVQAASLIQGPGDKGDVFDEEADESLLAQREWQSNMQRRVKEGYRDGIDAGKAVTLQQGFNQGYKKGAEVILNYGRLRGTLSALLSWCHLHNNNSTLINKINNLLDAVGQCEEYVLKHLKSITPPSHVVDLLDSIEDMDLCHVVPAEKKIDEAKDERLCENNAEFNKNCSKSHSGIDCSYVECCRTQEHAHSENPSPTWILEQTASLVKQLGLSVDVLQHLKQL
# Chain of UniProt O14980 (O14980 whole entry, looked up): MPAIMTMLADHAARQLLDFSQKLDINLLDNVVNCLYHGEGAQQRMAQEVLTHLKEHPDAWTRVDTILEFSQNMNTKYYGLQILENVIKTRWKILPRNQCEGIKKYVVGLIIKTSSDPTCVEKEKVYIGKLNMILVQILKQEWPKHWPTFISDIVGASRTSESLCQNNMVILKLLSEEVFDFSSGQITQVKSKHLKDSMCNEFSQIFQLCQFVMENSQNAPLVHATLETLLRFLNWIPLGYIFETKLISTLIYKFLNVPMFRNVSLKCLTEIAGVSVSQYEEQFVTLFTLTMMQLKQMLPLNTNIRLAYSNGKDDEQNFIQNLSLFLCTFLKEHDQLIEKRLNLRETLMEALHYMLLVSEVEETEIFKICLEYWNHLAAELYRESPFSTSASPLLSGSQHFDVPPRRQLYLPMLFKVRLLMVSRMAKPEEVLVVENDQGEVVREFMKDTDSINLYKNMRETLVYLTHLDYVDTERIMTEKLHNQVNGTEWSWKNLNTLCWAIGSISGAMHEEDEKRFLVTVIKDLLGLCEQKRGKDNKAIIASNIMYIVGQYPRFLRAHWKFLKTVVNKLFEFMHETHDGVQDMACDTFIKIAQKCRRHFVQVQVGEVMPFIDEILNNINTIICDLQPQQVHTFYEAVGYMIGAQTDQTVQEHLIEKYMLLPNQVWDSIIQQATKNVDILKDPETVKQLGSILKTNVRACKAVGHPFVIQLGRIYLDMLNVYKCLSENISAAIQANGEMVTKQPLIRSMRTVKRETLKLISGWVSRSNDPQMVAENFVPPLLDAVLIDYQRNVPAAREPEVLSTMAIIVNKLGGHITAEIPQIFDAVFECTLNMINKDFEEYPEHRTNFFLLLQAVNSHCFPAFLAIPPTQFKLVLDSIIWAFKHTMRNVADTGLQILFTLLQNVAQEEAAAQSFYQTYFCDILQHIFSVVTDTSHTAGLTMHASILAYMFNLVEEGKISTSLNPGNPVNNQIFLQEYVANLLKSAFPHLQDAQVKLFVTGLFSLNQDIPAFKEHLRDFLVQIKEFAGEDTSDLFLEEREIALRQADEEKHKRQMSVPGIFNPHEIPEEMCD
# Chain of UniProt Q9H6S0 (Q9H6S0 whole entry, looked up): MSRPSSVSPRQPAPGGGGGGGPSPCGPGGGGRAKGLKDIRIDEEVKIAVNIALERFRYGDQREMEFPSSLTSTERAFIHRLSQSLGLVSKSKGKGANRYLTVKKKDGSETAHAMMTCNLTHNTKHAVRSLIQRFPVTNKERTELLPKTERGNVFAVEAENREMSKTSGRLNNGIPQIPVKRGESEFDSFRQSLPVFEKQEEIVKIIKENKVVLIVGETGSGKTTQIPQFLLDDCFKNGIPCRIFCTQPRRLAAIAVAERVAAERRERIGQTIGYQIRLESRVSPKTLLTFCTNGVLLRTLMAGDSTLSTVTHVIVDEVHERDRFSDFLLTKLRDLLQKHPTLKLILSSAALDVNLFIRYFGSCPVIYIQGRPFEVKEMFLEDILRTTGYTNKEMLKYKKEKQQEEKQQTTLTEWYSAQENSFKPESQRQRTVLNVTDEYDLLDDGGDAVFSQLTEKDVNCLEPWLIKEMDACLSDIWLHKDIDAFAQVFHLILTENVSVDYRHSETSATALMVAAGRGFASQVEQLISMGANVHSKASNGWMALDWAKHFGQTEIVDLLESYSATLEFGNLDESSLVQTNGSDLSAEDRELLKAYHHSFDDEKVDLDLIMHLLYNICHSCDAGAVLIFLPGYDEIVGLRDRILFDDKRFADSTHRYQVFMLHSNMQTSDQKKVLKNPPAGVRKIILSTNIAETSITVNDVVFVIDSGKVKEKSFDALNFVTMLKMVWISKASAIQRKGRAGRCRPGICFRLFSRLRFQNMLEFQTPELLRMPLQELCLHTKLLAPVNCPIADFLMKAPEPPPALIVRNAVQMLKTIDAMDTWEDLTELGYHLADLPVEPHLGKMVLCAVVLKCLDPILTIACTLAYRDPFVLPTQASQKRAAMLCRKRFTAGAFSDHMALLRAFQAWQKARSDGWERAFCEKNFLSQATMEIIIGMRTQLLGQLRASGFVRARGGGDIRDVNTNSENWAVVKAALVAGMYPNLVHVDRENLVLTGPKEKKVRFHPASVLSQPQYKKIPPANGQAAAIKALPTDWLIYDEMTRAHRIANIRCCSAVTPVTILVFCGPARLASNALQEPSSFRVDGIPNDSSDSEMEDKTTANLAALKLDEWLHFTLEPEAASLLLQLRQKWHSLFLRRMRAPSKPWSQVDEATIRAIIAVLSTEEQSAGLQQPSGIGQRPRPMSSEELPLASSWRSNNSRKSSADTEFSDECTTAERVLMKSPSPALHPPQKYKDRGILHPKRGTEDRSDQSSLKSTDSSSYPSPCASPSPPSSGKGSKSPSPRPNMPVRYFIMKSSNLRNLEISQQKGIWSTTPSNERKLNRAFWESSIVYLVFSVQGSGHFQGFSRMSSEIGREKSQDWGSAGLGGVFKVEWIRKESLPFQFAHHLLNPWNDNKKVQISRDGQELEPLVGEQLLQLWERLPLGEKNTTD
# Chain of UniProt Q8ND82 (Q8ND82 whole entry, looked up): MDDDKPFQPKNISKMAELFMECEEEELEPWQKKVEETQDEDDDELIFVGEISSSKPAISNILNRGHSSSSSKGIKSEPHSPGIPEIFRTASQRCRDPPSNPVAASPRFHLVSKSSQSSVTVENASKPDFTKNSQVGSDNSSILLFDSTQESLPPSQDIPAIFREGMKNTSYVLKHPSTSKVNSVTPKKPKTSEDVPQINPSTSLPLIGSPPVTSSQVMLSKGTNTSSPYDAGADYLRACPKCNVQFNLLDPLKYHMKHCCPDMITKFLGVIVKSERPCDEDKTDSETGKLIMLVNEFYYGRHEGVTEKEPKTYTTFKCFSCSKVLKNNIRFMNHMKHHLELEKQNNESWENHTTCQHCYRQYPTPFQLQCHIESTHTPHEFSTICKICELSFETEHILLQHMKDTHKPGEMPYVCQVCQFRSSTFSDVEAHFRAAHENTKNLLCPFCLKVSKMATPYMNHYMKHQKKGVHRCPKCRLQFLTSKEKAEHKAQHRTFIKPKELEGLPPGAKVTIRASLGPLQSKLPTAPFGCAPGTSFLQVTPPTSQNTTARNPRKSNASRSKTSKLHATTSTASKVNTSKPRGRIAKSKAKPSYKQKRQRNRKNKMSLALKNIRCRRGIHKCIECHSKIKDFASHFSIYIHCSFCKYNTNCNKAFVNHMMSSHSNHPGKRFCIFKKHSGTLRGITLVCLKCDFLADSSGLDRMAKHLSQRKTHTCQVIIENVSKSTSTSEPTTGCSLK
row,Target,probe-labelled cysteine peptide fold change
1,YARS2_Q9Y2Z4_413_EAPFSEFFLDPGTSVLDTCRK (UniProt Q9Y2Z4),-0.161
2,ZW10_O43264_650_LGIVWQDVLPVNIYCK (UniProt O43264),0.139
3,ZC3HAV1_Q7Z2W4_7_ADPEVCCFITK (UniProt Q7Z2W4),0.158
4,YTHDC2_Q9H6S0_788_LLAPVNCPIADFLMK (UniProt Q9H6S0),-0.0326
5,YEATS2_Q9ULM3_565_QEDSLFASMPPLCPIGSHPK (UniProt Q9ULM3),-0.301
6,ZNF330_Q9Y3S2_120+122_CLSTHACACPLTDAECVECER (UniProt Q9Y3S2),0.16
7,ZNF483_Q8TF39_392_IHLGDRSQKCSK (UniProt Q8TF39),-0.0771
8,ZC3HAV1_Q7Z2W4_168_QQICNQQPPCSR (UniProt Q7Z2W4),0.0782
9,WDR6_Q9NNW5_830_LACHVMHLSSHR (UniProt Q9NNW5),0.144
10,ZNF451_Q9Y4E5_476_TWFCECNQR (UniProt Q9Y4E5),0.0139
11,WDR48_Q8TAF3_366_GGASIIQCHILNDKR (UniProt Q8TAF3),0.239
12,YY1_P25490_390_IHTGDRPYVCPFDGCNK (UniProt P25490),0.136
13,XPO6_Q96QU8_324_NCVPMEFEEYLLR (UniProt Q96QU8),-0.0141
14,ZMYND11_Q15326_126_CLSDEFR (UniProt Q15326),-0.00978
15,ZNF430_Q9H8G1_138_CGHEDLQLR (UniProt Q9H8G1),-0.195
16,ZNF280C_Q8ND82_388_ICELSFETEHILLQHMK (UniProt Q8ND82),0.00547

row,Target,probe-labelled cysteine peptide fold change
1,ZMYM2_Q9UBW7_608_LYNFCNSSCVAK (UniProt Q9UBW7),-0.186
2,ZNF189_O75820_262_CSDCGK<|>ZSCAN22_P52741_466_CSDCGK<|>ZNF16_Q09FC8_435_CSDCGK<|>ZNF81_Q2M218_640_CSDCGK<|>ZNF134_Q5JVG2_290_CSDCGK<|>ZNF415_Q8N8J6_574_CSDCGK (UniProt Q8N8J6+Q5JVG2+Q2M218+Q09FC8+P52741+O75820),0.0389
3,ZMYM4_Q5VZL5_1499_SCVPNSPMWYSTFPIDPGTLDTMLTR (UniProt Q5VZL5),-0.668
4,ZNF512B_Q96KM6_6_TDPFCVGGR (UniProt Q96KM6),-0.0569
5,YAE1_Q9NRH1_143_SITPPSHVVDLLDSIEDMDLCHVVPAEK (UniProt Q9NRH1),-0.335
6,XPO1_O14980_528_DLLGLCEQKR (UniProt O14980),-0.248
7,ZNF687_Q8N1G0_91_NTVCPEQSEALAGGSAGDGAQAAGVTK (UniProt Q8N1G0),-0.392
8,XRN2_Q9H0D6_715_HHPLHDFILELYQTGSTEPVEVPPELCHGIQGK (UniProt Q9H0D6),-0.0366
9,ZDHHC21_Q8IVQ6_112_CGHCVR (UniProt Q8IVQ6),0.0718
10,WDR5_P61964_205_IWDTASGQCLK (UniProt P61964),0.16
11,WDFY4_Q6ZS81_88_AWEHSVGIICFPSLQR (UniProt Q6ZS81),-0.23
12,WDHD1_O75717_285_GYAICGLAWHPTCGR (UniProt O75717),-0.0417
13,ZNF638_Q14966_688_EQSLHYGSVLLITELPEDGCTEEDVR (UniProt Q14966),0.0192
14,ZCCHC3_Q9NUD5_385_GHAFAQCPK (UniProt Q9NUD5),0.0381
15,WDR77_Q9BQA1_186_DSVFLSCSEDNR (UniProt Q9BQA1),0.136

# Same assay, conditions: 50 µM; THP-1; incubation time: 4 h
row,Target,probe-labelled cysteine peptide fold change
1,YARS2_Q9Y2Z4_413_EAPFSEFFLDPGTSVLDTCRK (UniProt Q9Y2Z4),-0.368
2,ZW10_O43264_650_LGIVWQDVLPVNIYCK (UniProt O43264),0.206
3,ZC3HAV1_Q7Z2W4_7_ADPEVCCFITK (UniProt Q7Z2W4),0.175
4,YTHDC2_Q9H6S0_788_LLAPVNCPIADFLMK (UniProt Q9H6S0),-0.072
5,YEATS2_Q9ULM3_565_QEDSLFASMPPLCPIGSHPK (UniProt Q9ULM3),-0.418
6,ZNF330_Q9Y3S2_120+122_CLSTHACACPLTDAECVECER (UniProt Q9Y3S2),-0.138
7,ZNF483_Q8TF39_392_IHLGDRSQKCSK (UniProt Q8TF39),-0.64
8,ZC3HAV1_Q7Z2W4_168_QQICNQQPPCSR (UniProt Q7Z2W4),-0.158
9,WDR6_Q9NNW5_830_LACHVMHLSSHR (UniProt Q9NNW5),0.0864
10,ZNF451_Q9Y4E5_476_TWFCECNQR (UniProt Q9Y4E5),0.0709
11,WDR48_Q8TAF3_366_GGASIIQCHILNDKR (UniProt Q8TAF3),-0.0402
12,YY1_P25490_390_IHTGDRPYVCPFDGCNK (UniProt P25490),0.715
13,XPO6_Q96QU8_324_NCVPMEFEEYLLR (UniProt Q96QU8),0.145
14,ZMYND11_Q15326_126_CLSDEFR (UniProt Q15326),0.0128
15,ZNF430_Q9H8G1_138_CGHEDLQLR (UniProt Q9H8G1),-0.412
16,ZNF280C_Q8ND82_388_ICELSFETEHILLQHMK (UniProt Q8ND82),0.0405

row,Target,probe-labelled cysteine peptide fold change
1,ZMYM2_Q9UBW7_608_LYNFCNSSCVAK (UniProt Q9UBW7),-1.35
2,ZNF189_O75820_262_CSDCGK<|>ZSCAN22_P52741_466_CSDCGK<|>ZNF16_Q09FC8_435_CSDCGK<|>ZNF81_Q2M218_640_CSDCGK<|>ZNF134_Q5JVG2_290_CSDCGK<|>ZNF415_Q8N8J6_574_CSDCGK (UniProt Q8N8J6+Q5JVG2+Q2M218+Q09FC8+P52741+O75820),0.142
3,ZMYM4_Q5VZL5_1499_SCVPNSPMWYSTFPIDPGTLDTMLTR (UniProt Q5VZL5),-0.33
4,ZNF512B_Q96KM6_6_TDPFCVGGR (UniProt Q96KM6),0.0733
5,YAE1_Q9NRH1_143_SITPPSHVVDLLDSIEDMDLCHVVPAEK (UniProt Q9NRH1),0.0421
6,XPO1_O14980_528_DLLGLCEQKR (UniProt O14980),-1.11
7,ZNF687_Q8N1G0_91_NTVCPEQSEALAGGSAGDGAQAAGVTK (UniProt Q8N1G0),-0.0527
8,XRN2_Q9H0D6_715_HHPLHDFILELYQTGSTEPVEVPPELCHGIQGK (UniProt Q9H0D6),0.0175
9,ZDHHC21_Q8IVQ6_112_CGHCVR (UniProt Q8IVQ6),-0.0337
10,WDR5_P61964_205_IWDTASGQCLK (UniProt P61964),0.0228
11,WDFY4_Q6ZS81_88_AWEHSVGIICFPSLQR (UniProt Q6ZS81),0.423
12,WDHD1_O75717_285_GYAICGLAWHPTCGR (UniProt O75717),-0.0589
13,ZNF638_Q14966_688_EQSLHYGSVLLITELPEDGCTEEDVR (UniProt Q14966),0.11
14,ZCCHC3_Q9NUD5_385_GHAFAQCPK (UniProt Q9NUD5),-0.0115
15,WDR77_Q9BQA1_186_DSVFLSCSEDNR (UniProt Q9BQA1),0.227
